The source of these data is PubChem BioAssay (NCI).

Several values for one entry are separate records, joined by “and”; a condition that tells them apart may be missing. Equal values may be shown once. This is part of a sample that, as a whole, favours compounds with a hit. Of some 83,000 tested, about 20% had one in any assay.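 Testing used 96-well plates and a 48-hour single-concentration exposure. Example: -40 means 40% of the starting cells died.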 Unmarked numbers belong to inactive results. Activity calls are given as the source filed them. Rule for the calls: active = growth percent below 10; inactive = the rest.

Some test systems named below: NCI-H23 lung; NCI-H322M lung; HOP-62 NSCLC; NCI-H460 lung; HOP-92 NSCLC; NCI-H522 lung; A549/ATCC NSCLC; 786-0 renal; COLO 205 colon; NCI-H226 lung.
Holding throughout (assay): NCI-60 one-dose screen, 48 h (100 = growth as untreated, 0 = no growth, -100 = all killed)
Conditions in all cases: 10 µM unless noted

In the case of `CCC1(CCSC#N)C(=O)NC(=O)NC1=O`, the growth in the assay on NCI-H23 lung is 91.5%; with NCI-H322M lung it was 97.9%; in the assay with HOP-62 NSCLC, 94.9%; in the assay with NCI-H460 lung it was 107%; in the assay with HOP-92 NSCLC, 85.8%; in the assay on NCI-H522 lung, 109%. In addition, the growth in the assay on A549/ATCC NSCLC is 106%; with 786-0 renal, 93.5%; in the assay on COLO 205 colon it was 108%.

Take `C[C@]12CC[C@H]3[C@@H](CC=C4c5nc(-c6ccc(Br)cc6)sc5CC[C@@]43C)[C@@H]1CC[C@@H]2O`: the growth was 88.4% in the assay with NCI-H23 lung; 100% in the assay on NCI-H226 lung; 94.7% with NCI-H322M lung; 106% with NCI-H460 lung; 130% with HOP-92 NSCLC; 97.5% in the assay on NCI-H522 lung. The growth was 106% in the assay on A549/ATCC NSCLC, 45% in the assay with 786-0 renal and 119% with COLO 205 colon.

Take `O=[N+]([O-])c1ccc2scc3c4ccccc4nc-3c2c1`: the growth with NCI-H23 lung is 30.7%; with NCI-H322M lung, 58.1%; in the assay on HOP-62 NSCLC, 2.95% (active); with NCI-H460 lung it was 42.7%; with HOP-92 NSCLC it was -61.8% (active); in the assay with NCI-H522 lung it was -88.8% (active). For the same molecule, the growth with A549/ATCC NSCLC is 18.9%; in the assay on 786-0 renal, -82.9% (active).

Take `COc1ccc2c(c1)C1(C)CCN(C)CC(C1)C2O` (stereo not drawn): the growth in the assay on NCI-H23 lung is 98.1%; in the assay with NCI-H226 lung, 81.7%; in the assay with NCI-H322M lung it was 105%; in the assay on NCI-H460 lung, 105%; in the assay on HOP-92 NSCLC, 101%; in the assay on A549/ATCC NSCLC it was 95.1%. Further, the results for the growth in the assay with 786-0 renal and in the assay on COLO 205 colon were 94.8% and 103%, respectively.

On to `COc1ccc(CN)cc1OC`, for which the growth was 101% and 104% with NCI-H23 lung; 135% and 96.9% with NCI-H322M lung; 107% and 101% with HOP-62 NSCLC; 124% and 102% in the assay with NCI-H460 lung; 108% in the assay on HOP-92 NSCLC; 107% and 98.5% with NCI-H522 lung. Besides, the growth in the assay with A549/ATCC NSCLC was 108% and 102%; in the assay on 786-0 renal it was 105% and 101%; in the assay on COLO 205 colon, 122% and 109%.

`CC(=O)c1cccc(S(=O)(=O)F)c1`: the growth in the assay on NCI-H23 lung is 100%; with NCI-H226 lung, 97.2%; in the assay with NCI-H322M lung, 95.6%; with NCI-H460 lung it was 109%; in the assay on NCI-H522 lung, 89.8%; in the assay with A549/ATCC NSCLC it was 98.6%. Besides, the growth was 98.4% with 786-0 renal and 114% in the assay with COLO 205 colon.

Regarding `ClC1OC(Cl)(Cl)C(Cl)(Cl)OC1(Cl)Cl` (stereo not drawn), the growth in the assay on NCI-H23 lung was 98.6%; in the assay with NCI-H226 lung, 94.7%; with NCI-H322M lung, 100%; with NCI-H460 lung, 128%; in the assay on NCI-H522 lung it was 89.4%; with A549/ATCC NSCLC, 102%. Moreover, in the assay on 786-0 renal, the growth was 109%.

Regarding `O=C(O)C(O)c1ccc(Cl)cc1` (stereo not drawn), the growth in the assay with NCI-H23 lung is 99.1% and 107%; in the assay with NCI-H226 lung it was 97% and 103%; in the assay with NCI-H322M lung, 101% and 118%; in the assay on NCI-H460 lung, 106% and 114%; in the assay on HOP-92 NSCLC, 112%; in the assay with NCI-H522 lung it was 100% and 88.1%. The growth was 107% and 95.6% in the assay on A549/ATCC NSCLC; 97.6% and 96.7% with 786-0 renal; 106% and 116% in the assay with COLO 205 colon.

For the molecule `Cc1ccc(P(=O)(O)O)cc1`, the growth in the assay on NCI-H23 lung is 108%; with NCI-H322M lung, 111%; in the assay with HOP-62 NSCLC it was 120%; with NCI-H460 lung it was 108%; in the assay on HOP-92 NSCLC it was 120%; in the assay with NCI-H522 lung, 101%. Also, the growth in the assay with A549/ATCC NSCLC is 102%; in the assay on 786-0 renal, 103%.

Take `O=[N+]([O-])c1ccc(CI)cc1`: the growth in the assay on NCI-H23 lung was 101%; in the assay on NCI-H226 lung, 94.6%; in the assay on NCI-H322M lung it was 106%; in the assay on NCI-H460 lung, 101%; in the assay with A549/ATCC NSCLC, 101%; in the assay on 786-0 renal, 94%. The growth with COLO 205 colon was 88.8%.

Regarding `ClCc1ccc(Cl)c(Cl)c1`, the growth is 102% in the assay with NCI-H23 lung; 93.7% in the assay on NCI-H226 lung; 98.3% in the assay on NCI-H322M lung; 103% in the assay with NCI-H460 lung; 94.2% in the assay with NCI-H522 lung; 107% with A549/ATCC NSCLC. Besides, the growth is 95.4% in the assay with 786-0 renal and 116% with COLO 205 colon.

In the case of `COC1C(O)CC(OC2CC(Oc3cc4cc5c(c(O)c4c(O)c3C)C(=O)[C@@H](OC3CC(OC4CC(OC6CC(C)(O)C(OC(C)=O)C(C)O6)C(O)C(C)O4)C(O)C(C)O3)[C@H]([C@H](OC)C(=O)[C@@H](O)[C@@H](C)O)C5)OC(C)C2OC(C)=O)OC1C` (stereo partly drawn), the growth in the assay with NCI-H23 lung is -44.1% (active); in the assay with NCI-H226 lung, -10.6% (active); in the assay with NCI-H322M lung, -2.53% (active); with NCI-H460 lung, -25.7% (active); with HOP-92 NSCLC, -19.7% (active); in the assay on A549/ATCC NSCLC it was -64.2% (active). In addition, the growth in the assay with 786-0 renal is 1.26% (active); with COLO 205 colon, -57.6% (active).

As to `CC1(C)C2CCC1(CS(=O)(=O)O)C(=O)C2` (stereo not drawn), the growth in the assay with NCI-H23 lung was 108% and 105%; in the assay with NCI-H226 lung it was 128% and 102%; in the assay on NCI-H322M lung, 90.2% and 99.1%; in the assay with NCI-H460 lung, 111% and 108%; in the assay on HOP-92 NSCLC it was 66.9% and 99.9%; in the assay on NCI-H522 lung, 95.4% and 107%. The growth was 96.6% and 96.8% in the assay on A549/ATCC NSCLC; 101% and 98.8% with 786-0 renal; 92.9% and 132% in the assay with COLO 205 colon.

With `C[C@]12CCc3nc(-c4ccc(O)c(O)c4)sc3C1=CC[C@@H]1[C@@H]2CC[C@]2(C)C(=O)CC[C@@H]12`, the growth in the assay on NCI-H23 lung was 69%; in the assay on NCI-H322M lung, 80%; in the assay on HOP-62 NSCLC, 80.8%; in the assay on NCI-H460 lung it was 93.8%; in the assay with HOP-92 NSCLC it was 56.3%; in the assay on NCI-H522 lung, 8.61% (active). Moreover, the growth with A549/ATCC NSCLC is 61.2%; in the assay on 786-0 renal, 75.3%.

For `O=C(Cc1ccccc1)NC(O)C(Cl)(Cl)Cl` (stereo not drawn), the growth with NCI-H23 lung was 102%; in the assay on NCI-H226 lung, 97.2%; in the assay on NCI-H322M lung, 122%; in the assay on NCI-H460 lung, 120%; with HOP-92 NSCLC, 123%; with A549/ATCC NSCLC, 96.3%. The growth was 94.7% in the assay on 786-0 renal and 118% in the assay with COLO 205 colon.
